Laboratory results published in the supplement of paper PMC11417369.
The full ranking holds about 25,000 sequences; the median of “ln(normalized median fluorescence intensity)” is about 9.3, and the highest 2% start at about 10. The entries come from a sample that favours the highest values as a whole.

What follows are sequences tested on PF3D7_0420300 AP2 domain 1 (GST-tagged) (assay: gcPBM binding intensity (ln(normalized median fluorescence intensity)); higher = stronger DNA binding).
Procedure, shortened: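 GST-fused DNA-binding domains of P. falciparum, expressed in E. coli, were applied at about 25 μg on average for 1 h to an Agilent 4 × 180k array of primer-extended double-stranded 36-bp intergenic genomic probes and negative controls. Binding intensity is the highest Masliner-normalised natural-log median intensity across replicate spots of either probe orientation, measured with Alexa488 anti-GST antibody and a 488 nm scan.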

| Sequence | gcPBM binding intensity (ln) |
| --- | --- |
| TGTTTAACATTTATATGTACATATATTCACATATTA [XGTACX_site342] | 9.29 |
| TTTTTATGAATTCTTTTGTTAATAATAATATGTTGT [TGCATGCA_negctrl_site198] | 9.19 |
| AACACCCACAGACACACACACAAAAATGATTAAAAA [CACACA_site2433] | 9.83 |
| TATATTTATTATAACACACACATATAAATATTATAG [CACACA_site6726] | 9.67 |
| AAAAAGGAGAAACACACACACACACCCATATATATA [CACACA_site905] | 10.2 |
| TGCTTATATCTTATAATATTTATACATCATAATAAG [CACACA_negctrl_site629] | 9.17 |
| GTATAATAGAAACACACACACACACCCAAAAAAAAA [CACACA_site2010] | 10.3 |
| AATATATAAACATATACACACAAAAACATATATATA [CACACA_site4855] | 10 |
| GCCAAAAGGATATGCACACACACACCCATATATATA [CACACA_site2198] | 10.2 |
| TACAGACTAAAATACACACACACACGCACATATATA [CACACA_site7875] | 10.2 |
| ATAGACAGCGCACAAACACACAAACACGCACGCACA [CACACA_site6349] | 9.6 |
| AAAAATTCAATAGGACGTACTAAAACATTCATTAAT [XGTACX_site1712] | 9.34 |
| TACACATACAGACATACACACATACACATATACACA [CACACA_site6918] | 9.88 |
| ATATATATATAGTGCACACTTAAGAATATAAAGAGG [CACACA_site1151] | 9.45 |
| AATAAATATATATTCACACACAAACATATATATATA [CACACA_site4023] | 9.71 |
| ATAACTTGTATATATACACACACACCCTTTCTTTTT [CACACA_site8600] | 10.1 |
| AAGTGCATATTATTCACACATAATAATTGTATACCT [CACACA_site5965] | 9.34 |
| AAAAAGTGACTCCTTACACACTTTACATAATTTAGT [CACACA_site4606] | 9.46 |
| TGACATAATGTGTGTAGTACATATATCGTTATTTGA [XGTACX_site5152] | 9.46 |
| TATATATTGCCCTTCACACACACACCGATATATATA [CACACA_site5390] | 10.2 |
| GATAAATTAAAACACACACACATATATATATATATA [CACACA_site3962] | 9.67 |
| ATTTCTCTATCGTAATGTACAAAAAAAAGGAAAAAA [XGTACX_site1323] | 9 |
| AAAAAAAATACATACACACACACACCCACATATATA [CACACA_site3561] | 10.1 |

| Sequence | gcPBM binding intensity (ln) |
| --- | --- |
| CCAAAATACATTAAACGTACATGTCCTAATAAGATA [XGTACX_site21] | 9.15 |
| ATTATGCACCAACACACACACACACTCCTAAAAAAT [CACACA_site8822] | 10.3 |
| AAAACACCCAAACACACACACACATATATATATATA [CACACA_site9119] | 10.1 |
| CAACAATTTCGTCATACACACATTCAGAATATAGAT [CACACA_site7166] | 9.68 |
| CTAAAATACAGACACACACACACATATATATATATA [CACACA_site4150] | 9.93 |
| TAAATACAGACATATACACACATATATATATATATA [CACACA_site4382] | 9.28 |
| CTAAACAAAAAATAATGTACACATACATAAAAAATA [XGTACX_site1808] | 9.35 |
| TACAAAAAAAATGTATTTAGGACATATATATGTTTA [XGTACX_negctrl_site455] | 9.02 |
| AGCAGTCGACAGGACAGTACACAGTAGCCAGGAAAT [XGTACX_site4929] | 9.32 |
| AAAGAAAAAAAAAAAACACACAAAAAAAATCAAAAT [CACACA_site2871] | 9.94 |
| ATAATATAAACATACACACACACATATATATATATA [CACACA_site5591] | 10 |
| AAAGAAAAATTAACATGTACAAAAATTACTTGTTCA [XGTACX_site6725] | 9.21 |
| ATATATATAAAACACACACACACATGGTTTAAAACT [CACACA_site4219] | 10.2 |
| TATACATAGAAACACACACACATAAATAAATATATA [CACACA_site1342] | 10.1 |
| TTGTACTACAATCCTTTATTTATTTAAACCTGTATG [CACACA_negctrl_site428] | 9.14 |
| AATAAATATAAATACACACCCATATAAATATAAATA [CACACA_site7264] | 9.85 |
| AGTATATAAAATACTGTATCGATGGGGGAGGGCGCA [CACACA_negctrl_site1612] | 10 |
| AAAAATATAATATAATGTACACATAAACAAAAAAAA [XGTACX_site3658] | 9.58 |
| AAAAAAAAAAAAAACACACACACACCCATACAAAAT [CACACA_site1446] | 10.1 |
| ATATATATATATTATGTGCGCATATACCATTTTAAT [GTGCAC_site9575] | 9.32 |
| AATATATATAAATATTGTACAAAAATATATATATAT [XGTACX_site2910] | 9.26 |
| TGAAAAGATAAAAAAAGTACACACACACATATATAT [XGTACX_site6504] | 10.2 |
| AATGAACTCACGAGCACACACACACCGATATATATA [CACACA_site4710] | 10 |
